According to PubChem BioAssay (NCATS):
Inconclusive results are not listed. Active and inactive are the calls of the source. Calls come from the whole dose curve; as a rule, active = well fitted curve in the direction sought with a large enough effect; inconclusive = small, poorly fitted or top-dose-only effect, or another doubt; inactive = no such curve, though single readings can be large; an effect the other way counts as inactive or inconclusive.

Key:
[1] = Cellular Toxicity (caspase-3) Mesangial (AID 660); conditions: mesangial cells, normalized: DMSO 0%, 100 µM tamoxifen 100%; at 91.7 µM (top of the series);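 note: combined caspase 3 and 7 activity read by Caspase-Glo luminescence; cells exposed to compound for 16 h before the caspase read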
Method in brief: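 Luminescent Caspase-Glo 3/7 readout (aminoluciferin substrate cleavage, 20 min RT) after 16 h compound exposure at 37 °C of normal human mesangial cells. Signal increase normalized between DMSO basal and 100 uM tamoxifen; Hill-equation AC50.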

[2] = Cellular Toxicity (caspase-3) SK-N-SH (AID 661);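 note: cells exposed to compound for 16 hours; 0% = DMSO basal and 100% = 10 µM staurosporine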
Method in brief: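 Luminescent Caspase-Glo 3/7 read-out after 16 hr compound exposure of SK-N-SH neuroblastoma cells at 37 °C. Signal increase normalized to DMSO (basal) and 10 uM staurosporine (100%); AC50 from Hill equation fits of qHTS concentration-response data.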

[3] = Cellular Toxicity (caspase-3) H-4-II-E (AID 663); conditions: H-4-II-E rat hepatoma, scaled: DMSO 0%, 100 µM tamoxifen 100%; at 92.2 µM (top of the series);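 note: cells exposed to compound for 16 hr before readout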
Method in brief: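 H-4-II-E rat hepatoma, 1500 cells/well, 5 hr settle at 37 °C; compound 16 hr, 37 °C, complete medium; Caspase-Glo 3/7, 20 min RT; luminescence. DMSO = 0%, 100 uM tamoxifen = 100%; Hill-equation AC50.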

[4] = Cellular Toxicity (caspase-3) Hek293 (AID 664); conditions: HEK293 caspase-3 activation, DMSO = 0%, 100 µM tamoxifen = 100%; at 92.2 µM (top of the series);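 note: cells exposed to compound for 16 h at 37 °C before readout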
Method in brief: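 Luminescent Caspase-Glo 3/7 readout (aminoluciferin release) in HEK293 cells after 16 h compound treatment, 37 °C. Normalization: DMSO = basal, 100 uM tamoxifen = 100% stimulation. Concentration-response fitted with standard Hill equation for AC50.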

[5] = Cellular Toxicity (caspase-3) N2a (AID 665);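 note: compound exposure lasted 16 h at 37 °C before readout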
Method in brief: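 Luminescent Caspase-Glo 3/7 readout in N2a mouse neuroblastoma cells after 16 h compound exposure at 37 °C. Signal scaled to DMSO (basal) and 10 uM staurosporine (100%). Concentration-response fitted with Hill equation for AC50.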

[6] = Cellular Toxicity (caspase-3) NIH 3T3 (AID 666);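 note: 0% = DMSO basal and 100% = 100 µM tamoxifen stimulation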
Method in brief: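 NIH 3T3, 1000 cells/well, 5 hr settle then 16 hr compound at 37°C; Caspase-Glo 3/7, 20 min RT, luminescence. DMSO = basal, 100 uM tamoxifen = 100%. Hill-equation AC50, qHTS.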

[7] = Cellular Toxicity (caspase-3) Renal Proximal Tubule (AID 667); conditions: Potency: caspase-3 activation;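 note: cells exposed to compound for 16 hours at 37 °C before detection; 0% = DMSO basal and 100% = 10 µM staurosporine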
Method in brief: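 Luminescent caspase 3/7 signal from peptide-aminoluciferin cleavage measures apoptosis in freshly isolated rat kidney proximal tubule cells after 16 h compound exposure. Concentration-response data are normalized to DMSO and 10 uM staurosporine, and AC50 values come from Hill equation fits.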

[8] = biological target: Cytochrome P450 3A4 (Homo sapiens) (UniProt P08684); assay: qHTS Assay for Inhibitors and Substrates of Cytochrome P450 3A4 (AID 884); note: % is set by controls: 0 for no effect and ±100 for the full control effect; nearly all actives have a fitted effect of over 50% in size
Method in brief: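 Luminescent readout of luciferin produced by CYP3A4 (20 nM) dealkylation of Luciferin-PPXE, 25 uM (its KM). NADPH-driven reaction ran 60 min at RT after 10 min compound preincubation; data scaled to 57 uM ketoconazole as 100% inhibition.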

[9] = Cell Viability - LYMP2-001 (AID 921);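 note: cells exposed to compound for 24 h at 37 °C; 0% = DMSO only and full inhibition = tetraoctylammonium bromide control wells; nearly all actives have a fitted effect of over 70% in size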
Method in brief: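 CellTiter-Glo luminescence (intracellular ATP) after 24 hr compound exposure at 37 C, 2500 lymphoblastoid cells/well in complete medium. AC50 fitted with standard Hill equation; tetraoctylammonium bromide positive control.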

Cytochrome P450 3A4 (Homo sapiens), sequence (P08684 whole entry, looked up): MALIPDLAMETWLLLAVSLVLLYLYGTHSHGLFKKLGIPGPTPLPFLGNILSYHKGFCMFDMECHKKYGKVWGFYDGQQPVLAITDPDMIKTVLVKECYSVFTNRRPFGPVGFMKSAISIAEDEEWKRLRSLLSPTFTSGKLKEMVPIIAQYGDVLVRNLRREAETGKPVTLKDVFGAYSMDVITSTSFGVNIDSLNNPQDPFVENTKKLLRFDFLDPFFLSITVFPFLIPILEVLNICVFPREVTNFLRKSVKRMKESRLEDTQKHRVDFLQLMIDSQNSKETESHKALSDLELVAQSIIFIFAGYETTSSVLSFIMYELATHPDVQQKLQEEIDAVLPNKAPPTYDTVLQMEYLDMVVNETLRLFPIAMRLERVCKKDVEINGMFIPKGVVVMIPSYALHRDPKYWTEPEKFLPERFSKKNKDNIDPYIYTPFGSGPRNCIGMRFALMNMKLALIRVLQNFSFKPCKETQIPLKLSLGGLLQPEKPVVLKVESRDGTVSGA

C=C(C)OC(C)=O
inactive: caspase-3 activation [1] -0.109% | outcome [2] | caspase-3 activation [3] 2.67% | caspase-3 activation [4] -0.975% | outcome [5] | outcome [6] | Potency [7] | Potency [8] | Potency [9]

Cc1cccc(C)c1O
inactive: caspase-3 activation [1] -0.0557% | outcome [2] | caspase-3 activation [3] -0.375% | caspase-3 activation [4] -3.44% | outcome [5] | outcome [6] | Potency [7] | Potency [8] | Potency [9]

Cc1cc(C(=O)O)ccc1[N+](=O)[O-]
inactive: caspase-3 activation [1] 0.159% | outcome [2] | caspase-3 activation [3] -0.927% | caspase-3 activation [4] 1.07% | outcome [5] | outcome [6] | Potency [7] | Potency [8] | Potency [9]

O=C(O[C@@H](C(=O)O)[C@@H](OC(=O)c1ccccc1)C(=O)O)c1ccccc1
inactive: caspase-3 activation [1] 0.793% | outcome [2] | caspase-3 activation [3] 0.201% | caspase-3 activation [4] -0.248% | outcome [5] | outcome [6] | Potency [7] | Potency [8] | Potency [9]

C=C(C)C(=O)OCC(C)C
inactive: caspase-3 activation [1] 1.08% | outcome [2] | caspase-3 activation [3] 0.664% | caspase-3 activation [4] -0.498% | outcome [5] | outcome [6] | Potency [7] | Potency [8] | Potency [9]

C=C(C)C(=O)OC
inactive: caspase-3 activation [1] 0.161% | outcome [2] | caspase-3 activation [3] 1.27% | caspase-3 activation [4] 1.97% | outcome [5] | outcome [6] | Potency [7] | Potency [8] | Potency [9]

CC(C)(O)CCC(C)(C)O
inactive: caspase-3 activation [1] -1.06% | outcome [2] | caspase-3 activation [3] 0.513% | caspase-3 activation [4] 5.12% | outcome [5] | outcome [6] | Potency [7] | Potency [8] | Potency [9]

Nc1ccc([N+](=O)[O-])c(N)c1
inactive: caspase-3 activation [1] -0.0443% | outcome [2] | caspase-3 activation [3] -0.185% | caspase-3 activation [4] -0.316% | outcome [5] | outcome [6] | Potency [7] | Potency [8] | Potency [9]

CC(C)=CCl
inactive: caspase-3 activation [1] 0.522% | outcome [2] | caspase-3 activation [3] -0.24% | caspase-3 activation [4] 1.55% | outcome [5] | outcome [6] | Potency [7] | Potency [8] | Potency [9]

CCCCC=O
inactive: caspase-3 activation [1] -1.05% | outcome [2] | caspase-3 activation [3] -0.686% | caspase-3 activation [4] -0.315% | outcome [5] | outcome [6] | Potency [7] | Potency [8] | Potency [9]

Nc1ccccc1[N+](=O)[O-]
inactive: caspase-3 activation [1] -0.609% | outcome [2] | caspase-3 activation [3] 1.23% | caspase-3 activation [4] -2.96% | outcome [5] | outcome [6] | Potency [7] | Potency [8] | Potency [9]

C=C(C)C(=O)OCCCCCC
inactive: caspase-3 activation [1] 0.76% | outcome [2] | caspase-3 activation [3] 0.664% | caspase-3 activation [4] -0.643% | outcome [5] | outcome [6] | Potency [7] | Potency [8] | Potency [9]

CC(=O)OC(C)C
inactive: caspase-3 activation [1] 0.284% | outcome [2] | caspase-3 activation [3] 0.45% | caspase-3 activation [4] 0.887% | outcome [5] | outcome [6] | Potency [7] | Potency [8] | Potency [9]

BrC(Br)C(Br)Br
inactive: caspase-3 activation [1] -0.634% | outcome [2] | caspase-3 activation [3] 0.661% | caspase-3 activation [4] -0.575% | outcome [5] | outcome [6] | Potency [7] | Potency [8] | Potency [9]

O=C(O)c1cccc([N+](=O)[O-])c1
inactive: caspase-3 activation [1] -1.42% | outcome [2] | caspase-3 activation [3] -0.0521% | caspase-3 activation [4] 2.38% | outcome [5] | outcome [6] | Potency [7] | Potency [8] | Potency [9]

CC(=O)c1cc(C)oc1C
inactive: caspase-3 activation [1] 0.543% | outcome [2] | caspase-3 activation [3] -0.25% | caspase-3 activation [4] 0.799% | outcome [5] | outcome [6] | Potency [7] | Potency [8] | Potency [9]

ClCCl
inactive: caspase-3 activation [1] -1.27% | outcome [2] | caspase-3 activation [3] -0.724% | caspase-3 activation [4] 1.14% | outcome [5] | outcome [6] | Potency [7] | Potency [8] | Potency [9]

Cc1cccc2sc(N)nc12
inactive: caspase-3 activation [1] -0.691% | outcome [2] | caspase-3 activation [3] -0.522% | caspase-3 activation [4] 1.8% | outcome [5] | outcome [6] | Potency [7] | Potency [8] | Potency [9]

CCC(C)(C)C(=O)O
inactive: caspase-3 activation [1] 0.0755% | outcome [2] | caspase-3 activation [3] 1.75% | caspase-3 activation [4] 1.52% | outcome [5] | outcome [6] | Potency [7] | Potency [8] | Potency [9]

CC(C)=C1CCC(C)CC1=O (configuration not stated)
inactive: caspase-3 activation [1] 0.404% | outcome [2] | caspase-3 activation [3] -0.0437% | caspase-3 activation [4] -0.681% | outcome [5] | outcome [6] | Potency [7] | Potency [8] | Potency [9]

CC(CCl)OC(C)CCl (configuration not stated)
inactive: caspase-3 activation [1] -0.591% | outcome [2] | caspase-3 activation [3] 0.133% | caspase-3 activation [4] 1.69% | outcome [5] | outcome [6] | Potency [7] | Potency [8] | Potency [9]

N#Cc1ccccc1
inactive: caspase-3 activation [1] -0.669% | outcome [2] | caspase-3 activation [3] 0.346% | caspase-3 activation [4] 1.36% | outcome [5] | outcome [6] | Potency [7] | Potency [8] | Potency [9]

Cc1ccc(Cl)cc1
inactive: caspase-3 activation [1] 0.555% | outcome [2] | caspase-3 activation [3] 0.337% | caspase-3 activation [4] 0.748% | outcome [5] | outcome [6] | Potency [7] | Potency [8] | Potency [9]
